From PubChem BioAssay AID1159580 (chemical genetic matrix, 2015)
Screen size: about 5,500 compounds; about 2,000 (36%) were called active. Roughly 18% stayed inconclusive and do not appear here. This is one part of the list. Unmarked numbers belong to inactive results. Cut-off read from the data, not from the text of the source: active = normalized growth mostly below about 0.91 (no sharp cut-off); inconclusive = no clear call, values can overlap the other calls; inactive = mostly above about 0.92.

Assay: chemical genetic growth profiling, strain panel (AID 1159580);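 note: tested at 20 µM; growth read once vehicle control cultures reached saturation at 30 °C; 1 = growth at the plate median or of vehicle wells; lower values mean less growth of the strain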
Conditions: growth OD
[1] = S. cerevisiae deletion strains, locus YDL101C, strain DUN1, stronger effect = lower value
[2] = S. cerevisiae deletion strains, locus YHR030C, strain SLT2, stronger effect = lower value

In the case of `O=C(NCCSCc1ccc(Cl)cc1)c1ccc(Cl)cc1`, the normalized growth (S. cerevisiae deletion strains, locus YAL013W, strain DEP1, stronger effect = lower value) is reported as 0.941, the normalized growth (S. cerevisiae deletion strains, locus YBR229C, strain ROT2, stronger effect = lower value) is reported as 0.919 (active) and the normalized growth [1] is reported as 0.915. For the same compound, the normalized growth (S. cerevisiae deletion strains, locus YDR150W, strain NUM1, stronger effect = lower value) was 0.925, the normalized growth (S. cerevisiae deletion strains, locus YEL061C, strain CIN8, stronger effect = lower value) was 1.02 and the normalized growth (S. cerevisiae deletion strains, locus YGR078C, strain PAC10, stronger effect = lower value) was 0.902 (active). The normalized growth [2] was 0.0946 (active), the normalized growth (S. cerevisiae deletion strains, locus YHR087W, strain rtc3, stronger effect = lower value) was 0.903 (active) and the normalized growth (S. cerevisiae deletion strains, locus YJL187C, strain SWE1, stronger effect = lower value) was 0.897 (active). The normalized growth (S. cerevisiae deletion strains, locus YJR043C, strain POL32, stronger effect = lower value) was 0.948, the normalized growth (S. cerevisiae deletion strains, locus YJR075W, strain HOC1, stronger effect = lower value) was 0.954 and the normalized growth (S. cerevisiae deletion strains, locus YLR039C, strain RIC1, stronger effect = lower value) was 1.09. The normalized growth (S. cerevisiae deletion strains, locus YLR058C, strain SHM2 (second series), stronger effect = lower value) was 0.972, the normalized growth (S. cerevisiae deletion strains, locus YLR085C, strain ARP6, stronger effect = lower value) was 0.724 (active) and the normalized growth (S. cerevisiae deletion strains, locus YLR262C, strain YPT6, stronger effect = lower value) was 1.01. The normalized growth (S. cerevisiae deletion strains, locus YML094W, strain GIM5, stronger effect = lower value) was 0.881, the normalized growth (S. cerevisiae deletion strains, locus YMR219W, strain ESC1, stronger effect = lower value) was 0.932 (active) and the normalized growth (S. cerevisiae deletion strains, locus YMR263W, strain SAP30, stronger effect = lower value) was 0.954. For the same compound, the normalized growth (S. cerevisiae deletion strains, locus YMR307W, strain GAS1, stronger effect = lower value) was 0.849, the normalized growth (S. cerevisiae deletion strains, locus YNL128W, strain TEP1, stronger effect = lower value) was 0.965 and the normalized growth (S. cerevisiae deletion strains, locus YNL153C, strain GIM3, stronger effect = lower value) was 0.907 (active). The normalized growth (S. cerevisiae deletion strains, locus YNL298W, strain CLA4 (second series), stronger effect = lower value) was 0.684 (active), the normalized growth (S. cerevisiae deletion strains, locus YNL322C, strain KRE1, stronger effect = lower value) was 0.961 and the normalized growth (S. cerevisiae deletion strains, locus YNR030W, strain Alg12, stronger effect = lower value) was 0.936. The normalized growth (S. cerevisiae deletion strains, locus YPL055C, strain LGE1, stronger effect = lower value) was 0.893, the normalized growth (S. cerevisiae deletion strains, locus YPL241C, strain CIN2, stronger effect = lower value) was 1.03 and the normalized growth (S. cerevisiae deletion strains, locus YPR135W, strain CTF4, stronger effect = lower value) was 1.07. The normalized growth (S. cerevisiae strains, strain wild type, stronger effect = lower value) was 0.887 (active).

Compound `O=C(NCCSCc1cccc(C(F)(F)F)c1)Nc1cccc(C(F)(F)F)c1` has a normalized growth (S. cerevisiae deletion strains, locus YAR019C, strain CDC15, stronger effect = lower value) of 0.999, a normalized growth (S. cerevisiae deletion strains, locus YBL105C, strain PKC1, stronger effect = lower value) of 1 and a normalized growth (S. cerevisiae deletion strains, locus YBR135W, strain CKS1, stronger effect = lower value) of 0.994. It also gave a normalized growth (S. cerevisiae deletion strains, locus YBR136W, strain MEC1, stronger effect = lower value) of 0.998, a normalized growth (S. cerevisiae deletion strains, locus YBR160W, strain CDC28, stronger effect = lower value) of 0.997 and a normalized growth (S. cerevisiae deletion strains, locus YDL017W, strain CDC7, stronger effect = lower value) of 1. For the same compound, the normalized growth (S. cerevisiae deletion strains, locus YDL028C, strain MPS1, stronger effect = lower value) was 0.996, the normalized growth [1] was 1.01 and the normalized growth (S. cerevisiae deletion strains, locus YDL108W, strain KIN28, stronger effect = lower value) was 0.999. The normalized growth (S. cerevisiae deletion strains, locus YDL132W, strain cdc53, stronger effect = lower value) was 0.99, the normalized growth (S. cerevisiae deletion strains, locus YDL214C, strain PRR2, stronger effect = lower value) was 1.01 and the normalized growth (S. cerevisiae deletion strains, locus YDR052C, strain DBF4, stronger effect = lower value) was 1.01. For the same compound, the normalized growth (S. cerevisiae deletion strains, locus YDR054C, strain cdc34, stronger effect = lower value) was 0.995, the normalized growth (S. cerevisiae deletion strains, locus YDR226W, strain ADK1, stronger effect = lower value) was 1 and the normalized growth (S. cerevisiae deletion strains, locus YDR477W, strain SNF1, stronger effect = lower value) was 1.01. It also gave a normalized growth (S. cerevisiae deletion strains, locus YER123W, strain YCK3, stronger effect = lower value) of 1.02, a normalized growth (S. cerevisiae deletion strains, locus YER133W, strain GLC7, stronger effect = lower value) of 1.02 and a normalized growth (S. cerevisiae deletion strains, locus YFL009W, strain cdc4, stronger effect = lower value) of 0.992. The normalized growth (S. cerevisiae deletion strains, locus YFL029C, strain CAK1, stronger effect = lower value) was 0.991, the normalized growth (S. cerevisiae deletion strains, locus YFR003C, strain YPI1, stronger effect = lower value) was 1 and the normalized growth (S. cerevisiae deletion strains, locus YFR019W, strain FAB1, stronger effect = lower value) was 1. For the same compound, the normalized growth (S. cerevisiae deletion strains, locus YFR028C, strain CDC14, stronger effect = lower value) was 0.997, the normalized growth (S. cerevisiae deletion strains, locus YGR040W, strain KSS1, stronger effect = lower value) was 1 and the normalized growth (S. cerevisiae deletion strains, locus YGR052W, strain FMP48, stronger effect = lower value) was 1.18. The normalized growth (S. cerevisiae deletion strains, locus YGR092W, strain DBF2, stronger effect = lower value) was 1, the normalized growth [2] was 1.15 and the normalized growth (S. cerevisiae deletion strains, locus YHR079C, strain IRE1, stronger effect = lower value) was 1.11. The normalized growth (S. cerevisiae deletion strains, locus YHR082C, strain KSP1, stronger effect = lower value) was 1.18, the normalized growth (S. cerevisiae deletion strains, locus YHR205W, strain SCH9, stronger effect = lower value) was 0.989 and the normalized growth (S. cerevisiae deletion strains, locus YIL147C, strain SLN1, stronger effect = lower value) was 1. For the same compound, the normalized growth (S. cerevisiae deletion strains, locus YJL095W, strain BCK1, stronger effect = lower value) was 1.17, the normalized growth (S. cerevisiae deletion strains, locus YJL128C, strain PBS2, stronger effect = lower value) was 0.954 and the normalized growth (S. cerevisiae deletion strains, locus YJL157C, strain FAR1, stronger effect = lower value) was 1.01. For the same compound, the normalized growth (S. cerevisiae deletion strains, locus YJR016C, strain ILV3, stronger effect = lower value) was 1.01, the normalized growth (S. cerevisiae deletion strains, locus YJR066W, strain TOR1 (second series), stronger effect = lower value) was 0.993 and the normalized growth (S. cerevisiae deletion strains, locus YJR066W, strain TOR1, stronger effect = lower value) was 1.21. For the same compound, the normalized growth (S. cerevisiae deletion strains, locus YKL048C, strain ELM1, stronger effect = lower value) was 0.983, the normalized growth (S. cerevisiae deletion strains, locus YKL067W, strain YNK1, stronger effect = lower value) was 1.01 and the normalized growth (S. cerevisiae deletion strains, locus YKL101W, strain HSL1, stronger effect = lower value) was 0.997. The normalized growth (S. cerevisiae deletion strains, locus YKL193C, strain SDS22, stronger effect = lower value) was 1, the normalized growth (S. cerevisiae deletion strains, locus YKL203C, strain TOR2, stronger effect = lower value) was 1.09 and the normalized growth (S. cerevisiae deletion strains, locus YLR113W, strain HOG1, stronger effect = lower value) was 1.07. It also gave a normalized growth (S. cerevisiae deletion strains, locus YLR133W, strain CKI1, stronger effect = lower value) of 0.997, a normalized growth (S. cerevisiae deletion strains, locus YLR403W, strain SFP1, stronger effect = lower value) of 0.999 and a normalized growth (S. cerevisiae deletion strains, locus YML070W, strain DAK1, stronger effect = lower value) of 1.01. For the same compound, the normalized growth (S. cerevisiae deletion strains, locus YMR001C, strain CDC5, stronger effect = lower value) was 0.996, the normalized growth (S. cerevisiae deletion strains, locus YMR205C, strain PFK2 (second series), stronger effect = lower value) was 1.01 and the normalized growth (S. cerevisiae deletion strains, locus YMR277W, strain FCP1, stronger effect = lower value) was 0.999. The normalized growth (S. cerevisiae deletion strains, locus YNL006W, strain LST8, stronger effect = lower value) was 1, the normalized growth (S. cerevisiae deletion strains, locus YNL020C, strain ARK1, stronger effect = lower value) was 0.988 and the normalized growth (S. cerevisiae deletion strains, locus YNL161W, strain CBK1, stronger effect = lower value) was 1. The normalized growth (S. cerevisiae deletion strains, locus YNL183C, strain NPR1, stronger effect = lower value) was 1.15, the normalized growth (S. cerevisiae deletion strains, locus YNL207W, strain RIO2, stronger effect = lower value) was 1.01 and the normalized growth (S. cerevisiae deletion strains, locus YNL222W, strain SSU72, stronger effect = lower value) was 0.998. It also gave a normalized growth (S. cerevisiae deletion strains, locus YNL307C, strain MCK1 (second series), stronger effect = lower value) of 0.997, a normalized growth (S. cerevisiae deletion strains, locus YOL078W, strain AVO1, stronger effect = lower value) of 0.995 and a normalized growth (S. cerevisiae deletion strains, locus YOL136C, strain PFK27, stronger effect = lower value) of 0.992. The normalized growth (S. cerevisiae deletion strains, locus YOR061W, strain CKA2, stronger effect = lower value) was 0.986, the normalized growth (S. cerevisiae deletion strains, locus YOR119C, strain RIO1, stronger effect = lower value) was 1.04 and the normalized growth (S. cerevisiae deletion strains, locus YOR231W, strain MKK1, stronger effect = lower value) was 1.1. It also gave a normalized growth (S. cerevisiae deletion strains, locus YOR329C, strain SCD5, stronger effect = lower value) of 1, a normalized growth (S. cerevisiae deletion strains, locus YPL031C, strain PHO85, stronger effect = lower value) of 1.01 and a normalized growth (S. cerevisiae deletion strains, locus YPL153C, strain RAD53, stronger effect = lower value) of 1.02. The normalized growth (S. cerevisiae deletion strains, locus YPL204W, strain HRR25, stronger effect = lower value) was 1.01, the normalized growth (S. cerevisiae deletion strains, locus YPL209C, strain IPL1, stronger effect = lower value) was 0.997 and the normalized growth (S. cerevisiae deletion strains, locus YPL256C, strain CLN2, stronger effect = lower value) was 1.11. For the same compound, the normalized growth (S. cerevisiae deletion strains, locus YPR025C, strain CCL1, stronger effect = lower value) was 0.999, the normalized growth (S. cerevisiae deletion strains, locus YPR106W, strain ISR1, stronger effect = lower value) was 0.992 and the normalized growth (S. cerevisiae deletion strains, locus YPR111W, strain DBF20, stronger effect = lower value) was 0.986. The normalized growth (S. cerevisiae deletion strains, strain NNK1, stronger effect = lower value) was 0.994 and the normalized growth (S. cerevisiae deletion strains, strain TSCII, stronger effect = lower value) was 0.995.
